High-throughput results as filed in PubChem BioAssay.
Sfp PPTase inh: qHTS Assay for Inhibitors of Bacillus subtilis Sfp phosphopantetheinyl transferase (PPTase); 4'-phosphopantetheinyl transferase ffp (Bacillus subtilis), Q9F4F7; Biochemical Sfp PPTase activity, qHTS; Potency, µM, without a hit: largest response in the series, negative = inhibition, hits mostly inhibitors; 3.5% of 310,000 active; AID 1490, 2009;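 note: the enzyme is Sfp with the accession as filed and its product quenches rhodamine fluorescence; potency is the fitted concentration of half-maximal effect; 0% = enzyme reaction without inhibitor and -100% = no enzyme wells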
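Fluorescence-quenching assay: 15 nM Sfp-PPTase preincubated 15 min at room temperature with compound, then 5 uM rhodamine-CoA and 12.5 uM BHQ-2-labelled YbbR peptide added. Fluorescence (ex 525/em 598 nm) read at start and after 30 min; difference gives rate.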
L3MBTL1 inh: qHTS Assay for the Inhibitors of L3MBTL1; Lethal(3)malignant brain tumor-like protein 1 (Homo sapiens), Q9Y468; AlphaScreen L3MBTL1–H3K9me1 peptide binding; Potency, µM (series often up to 57.1 µM), for inactives: top-dose activity, negative = inhibition, actives largely listed as inhibitors; 0.66% of 230,000 active; note: potency is the fitted concentration of half-maximal effect; % is set by controls: 0 for no effect and ±100 for the full control effect; nearly all actives have a fitted effect of over 60% in size
Target sequence (Q9Y468 whole entry, looked up): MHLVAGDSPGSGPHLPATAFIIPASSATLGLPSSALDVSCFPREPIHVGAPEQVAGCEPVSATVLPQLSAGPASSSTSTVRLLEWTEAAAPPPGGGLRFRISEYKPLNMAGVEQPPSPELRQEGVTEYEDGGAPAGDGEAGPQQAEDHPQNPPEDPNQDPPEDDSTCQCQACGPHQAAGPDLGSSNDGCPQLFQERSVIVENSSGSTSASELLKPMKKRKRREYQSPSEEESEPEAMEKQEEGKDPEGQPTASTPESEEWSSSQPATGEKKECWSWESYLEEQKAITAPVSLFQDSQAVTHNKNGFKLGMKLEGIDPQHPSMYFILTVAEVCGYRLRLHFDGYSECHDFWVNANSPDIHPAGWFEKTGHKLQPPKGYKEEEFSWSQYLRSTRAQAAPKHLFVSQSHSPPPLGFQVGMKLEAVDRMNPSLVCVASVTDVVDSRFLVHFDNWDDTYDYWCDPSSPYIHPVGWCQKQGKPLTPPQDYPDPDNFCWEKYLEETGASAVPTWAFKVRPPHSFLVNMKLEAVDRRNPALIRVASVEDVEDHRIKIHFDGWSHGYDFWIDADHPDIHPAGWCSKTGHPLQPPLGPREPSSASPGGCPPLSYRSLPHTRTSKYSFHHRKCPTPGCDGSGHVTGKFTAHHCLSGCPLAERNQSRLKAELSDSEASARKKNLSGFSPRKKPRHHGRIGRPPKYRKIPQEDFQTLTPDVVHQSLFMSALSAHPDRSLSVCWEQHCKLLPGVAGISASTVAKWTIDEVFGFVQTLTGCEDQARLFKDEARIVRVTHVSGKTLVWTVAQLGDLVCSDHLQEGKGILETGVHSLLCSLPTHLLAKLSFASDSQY
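Read-out is AlphaScreen signal from streptavidin donor and nickel chelate acceptor beads (10 ug/mL final each) bridging L3MBTL1 (50 nM) and biotinylated K9-monomethylated H3(1-15) peptide (75 nM), after 30 min compound exposure at room temperature.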
HP1b binding inh: HTS for Inhibitors of HP1-beta Chromodomain Interactions with Methylated Histone Tails | AlphaScreen HP1-beta / biotin-H3K9me3 peptide binding | Chromobox protein homolog 1 (Homo sapiens), P83916 | AID 540317, 2011 | 0.56% of 390,000 active | Potency, µM (highest dose often 114 µM), inactives show top-dose activity change, negative = inhibition, most hits filed as inhibitors; note: potency is the fitted concentration of half-maximal effect; nearly all actives have a fitted effect of over 70% in size
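AlphaScreen: HP1-beta (50 nM) preformed 30 min with biotin-H3(1-18)K9me3 peptide (50 nM) in PBS pH 7.4, 0.01% Tween-20. Compound added for 30 min at RT, then streptavidin donor/nickel chelate acceptor beads (10 ug/mL) for 30 min.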
JMJD2A Tudor: qHTS Assay for Inhibitors of JMJD2A-Tudor Domain; Lysine-specific demethylase 4A (Homo sapiens), O75164; AlphaScreen JMJD2A-Tudor / H3K4me3 peptide binding; Potency, µM (doses to about 114 µM), inactives show top-dose activity change, negative = inhibition, hits mostly inhibitors; 4.4% of 390,000 active; note: potency is the fitted concentration of half-maximal effect; % is set by controls: 0 for no effect and ±100 for the full control effect; nearly all actives have a fitted effect of over 50% in size
G9a block: qHTS Assay for Inhibitors of Histone Lysine Methyltransferase G9a; G9a H3K9 monomethylation, AlphaScreen, 2 h; AID 504332, 2011; Potency, µM (highest dose often 102 µM), for the others: at the highest dose activity, negative = inhibition, actives largely listed as inhibitors; 8.8% of 350,000 active; note: potency is the fitted concentration of half-maximal effect; % is set by controls: 0 for no effect and ±100 for the full control effect; nearly all actives have a fitted effect of over 75% in size
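Compounds were preincubated with 20 nM G9a for 15 min, after which biotinylated H3K9 peptide (500 nM) and SAM (20 uM) started a 2 h room-temperature reaction. Monomethylated product was quantified by antibody-based AlphaScreen chemiluminescence.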
BAZ2B inh: qHTS Assay for Inhibitors of BAZ2B | Potency, µM (doses to about 114 µM), for the others: at the top dose activity change, negative = inhibition, usual class: inhibitors | Bromodomain adjacent to zinc finger domain protein 2B (Homo sapiens), Q9UIF8 | AlphaScreen BAZ2B-H3K14Ac peptide displacement | 4.4% of 360,000 active | AID 504333, 2011; note: potency is the fitted concentration of half-maximal effect; % is set by controls: 0 for no effect and ±100 for the full control effect; nearly all actives have a fitted effect of over 60% in size
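Inhibition is scored as reduced AlphaScreen emission. The BAZ2B/b-H3(5-23)K14Ac complex (50 nM each) in PBS pH 7.4, 0.01% Tween-20 meets compound (up to 110 uM) for 30 min at RT before bead addition.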
ME-1 growth: qHTS Assay for Compounds Blocking the Interaction Between CBF-beta and RUNX1 for the Treatment of Acute Myeloid Leukemia: ME-1 cellular proliferation; ME-1 cell proliferation, ATP luminescence, 48 h; shares compounds with BAZ2B inh; 20% of 140 active; Potency, µM (highest dose often 56.1 µM), inactives show at the highest dose activity change, negative = inhibition, actives largely listed as inhibitors
* marks the source's active call; other numbers are inactive results; [ ] = remark or other dose. Most compounds without a hit are left out; they make up all but 12% or so of the library. Calls come from the whole dose curve; as a rule, active = well fitted curve in the direction sought with a large enough effect; inconclusive = small, poorly fitted or top-dose-only effect, or another doubt; inactive = no such curve, though single readings can be large; an effect the other way counts as inactive or inconclusive.

How did O=c1[nH]c(=S)[nH]c(O)c1/C=C1/C=c2ccccc2=N1 do in these assays?
Sfp PPTase inh: -19.1%; L3MBTL1 inh: -3.4%; HP1b binding inh: 45.2%; JMJD2A Tudor: inconclusive; BAZ2B inh: inconclusive

What do the screens show for `CN(Cc1ccc(OC(F)F)cc1)C(=O)c1ccccc1Sc1ccccc1C#N`?
HP1b binding inh: 47.4%; JMJD2A Tudor: 7.4%

What do the screens show for `NCCc1cc(O)c(O)cc1O`?
Sfp PPTase inh: 63.1µM*; HP1b binding inh: 28.2µM*; JMJD2A Tudor: 10µM*; G9a block: -143.0%[2.33 µM]; ME-1 growth: inconclusive

What do the screens show for `NC(Cc1cc(O)c(O)cc1O)C(=O)O` (centres undefined)?
L3MBTL1 inh: 0.159µM*; G9a block: 0.447µM*; BAZ2B inh: 0.891µM*; ME-1 growth: -12.8%

How did CC(C)[C@H]1C(=O)N2CCC[C@H]2[C@]2(O)O[C@](NC(=O)[C@@H]3C=C4c5cccc6[nH]cc(c56)C[C@H]4N(C)C3)(C(C)C)C(=O)N12 do in these assays?
Sfp PPTase inh: 56.2µM*; L3MBTL1 inh: -16.0%; HP1b binding inh: 3.2%; JMJD2A Tudor: -33.8%; G9a block: 10µM*; BAZ2B inh: inconclusive; ME-1 growth: -7.8%[25.6 µM]

Results for CCOC(=O)C(O)(c1ccc(NC(=S)NC(=O)c2ccc(Cl)cc2Cl)c(C)c1)C(F)(F)F (centres undefined) ?
Sfp PPTase inh: -15.3%; L3MBTL1 inh: -3.9%; HP1b binding inh: -4.0%; JMJD2A Tudor: -18.1%; G9a block: 9.9%[59 µM]; BAZ2B inh: -8.6%

How did CCC(CO)NC(=O)[C@@H]1C=C2c3cccc4[nH]cc(c34)C[C@H]2N(C)C1 (some centres undefined) do in these assays?
G9a block: 33.0%[12.7 µM]

Results for CN(N=O)c1ccc(O)c(O)c1 ?
G9a block: 0.501µM*; ME-1 growth: -15.9%

How did CCOC(=O)c1sc(N=Nc2c(O)[nH]c(=O)[nH]c2=O)c(C(=O)OCC)c1C do in these assays?
Sfp PPTase inh: 5.6%; L3MBTL1 inh: -10.8%; G9a block: -22.8%[59 µM]; BAZ2B inh: -36.5%

How did O=C1C=CC(=O)c2c(O)cccc21 do in these assays?
Sfp PPTase inh: -22.7%; G9a block: inconclusive; ME-1 growth: 22.4µM*

How did COc1ccc(CN2CCNCC2)cc1 do in these assays?
Sfp PPTase inh: 12.6%; L3MBTL1 inh: 13.8%; HP1b binding inh: 31.6%; JMJD2A Tudor: -7.5%; G9a block: inconclusive; BAZ2B inh: -4.9%

What do the screens show for `CSCC[C@H](NC(=O)[C@H](Cc1ccccc1)NC(=O)CNC(=O)CNC(=O)[C@@H](N)Cc1ccc(O)cc1)C(=O)O`?
Sfp PPTase inh: 2.0%; G9a block: 45.0%[59 µM]

What do the screens show for `CC(C)C[C@H]1C(=O)N2CCCC2[C@]2(O)O[C@](NC(=O)[C@@H]3C=C4c5cccc6[nH]cc(c56)CC4N(C)C3)(C(C)C)C(=O)N12` (some centres undefined)?
Sfp PPTase inh: -17.6%; L3MBTL1 inh: inconclusive; HP1b binding inh: -1.4%; JMJD2A Tudor: inconclusive; G9a block: 39.8µM*; BAZ2B inh: inconclusive; ME-1 growth: inconclusive
